D2 ag-1: activates the human D2 dopamine receptor; P14416; HEK293 T-REx D2 cells, calcium flux agonist mode; activation, % at 2 µM; 340,000 tested, 0.53% active; AID 485358;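 active = activation over 3 SD above normal in the single-dose calcium agonist read, cut at about 30% in these data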; also: 0% is about no effect
Target sequence (P14416 whole entry, looked up): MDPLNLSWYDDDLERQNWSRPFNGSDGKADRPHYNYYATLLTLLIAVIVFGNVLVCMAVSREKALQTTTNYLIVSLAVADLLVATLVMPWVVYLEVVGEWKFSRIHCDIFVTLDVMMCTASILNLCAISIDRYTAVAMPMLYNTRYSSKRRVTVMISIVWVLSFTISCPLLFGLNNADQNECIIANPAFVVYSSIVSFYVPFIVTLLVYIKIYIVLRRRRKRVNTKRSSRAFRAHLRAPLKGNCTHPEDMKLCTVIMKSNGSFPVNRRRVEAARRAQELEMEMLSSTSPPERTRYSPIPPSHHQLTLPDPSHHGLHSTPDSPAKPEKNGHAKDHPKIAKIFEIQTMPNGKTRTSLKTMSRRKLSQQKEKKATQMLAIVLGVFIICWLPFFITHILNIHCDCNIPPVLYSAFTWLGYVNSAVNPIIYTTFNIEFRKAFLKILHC
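Calcium-flux readout, 1 cycle/sec over 180 s following compound pin transfer, in inducible HEK293 Trex D2 cells (force-coupled); dopamine controls included. Positive calcium responses during this window marked compounds as potential agonists.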
D2 PAM-1: human D2 receptor positive allosteric modulation; potentiation, % (test concentration not listed); DiscoveRx D2 beta-arrestin cells, luminescence, 90 min; 100% = 57 uM dopamine signal; 360,000 tested, 0.23% active; P14416; in the data active = potentiation above about 50%; inconclusive = mostly about 30% to 49%
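D2 cells co-treated with compound plus 50 nM dopamine (EC20) for 90 min at 37 deg C to detect potentiation. Beta-arrestin recruitment was read as enzyme-fragment luminescence after 1 h at ambient temperature. Full response was set by 57 uM dopamine.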
D2 PAM-2: positive allosteric modulators of human D2 dopamine receptor | 340,000 tested, 0.34% active | P14416 | AID 485347 | HEK293 T-REx D2, calcium flux, EC20 dopamine potentiation | potentiation, % at 10 µM;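 active = potentiation over 3 SD above the plate norm, cut at about 30% in these data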; also: 0% is about no effect
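Potentiation of an EC20 dopamine calcium response is measured in a force-coupled, tetracycline-inducible Hek293 Trex D2 line. Compound-only kinetic reads over 180 s flag agonists before dopamine addition.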
D2 ag-2: activates the human D2 dopamine receptor; DiscoveRx PathHunter D2 beta-arrestin, luminescence, 90 min; 100% = 57 uM dopamine signal; activation, % (concentration not given with the values); 360,000 tested, 0.084% active; in the data active = activation above about 40%; inconclusive = between about 15% and that limit
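Agonist mode: compounds alone added to overnight-plated D2 PathHunter cells for 90 min at 37 C, with 57 uM final dopamine (EC100) defining full response. Beta-arrestin recruitment detected by chemiluminescent reagent, read after 1 h at ambient temperature.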
D2 antag: antagonists of human D2 dopamine receptor | 340,000 tested, 2% active | inhibition, % at 10 µM | HEK293 TREx D2 cells, calcium flux, dopamine EC80 | P14416; in the data active = inhibition above about 30%; inactive = below that, where a call was filed; also: 0% is about no effect
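In this primary screen, negative modulation is detected by tracking calcium flux after an EC80 dopamine challenge in inducible HEK293 T-REx D2 cells preexposed to test compound for 180 s.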
Numbers without * were called inactive; ? = inconclusive; · = no result given. In the library only some 2.4% were active in any assay of this set; here they are far more common.

SMILES | D2 ag-1 | D2 PAM-1 | D2 PAM-2 | D2 ag-2 | D2 antag
CCn1c2ccccc2c2cc(/C=N/NC(=O)c3ccccc3C)ccc21 | -0.8 | -9.3 | -4.2 | -6.3 | 36.2*
O=C(O)CCSc1nc2ccccc2s1 | 2.4 | 0.3 | 8.4 | -1.2 | 5.2
Cn1c(=O)c2sccc2n2c(CCCC(=O)NCc3ccc4c(c3)OCO4)nnc12 | 0.2 | -9.1 | 34.6* | -1.8 | -15.5
Nc1[nH]nc2ncc3cc4ccccc4nc3c12 | -0.2 | 15.1 | -0.5 | -2.5 | 59.5*
COc1ccccc1Nc1nc(N)nc(CN2CCCCCC2)n1 | -0.5 | -11.9 | -5.8 | -0.4 | -22.6
N#Cc1cccc(N2[C@@H](Cc3cc4ccccc4n3Cc3ccccc3)COC[C@H]2Cc2ccc3ccccc3c2)c1 | · | 3.4 | · | -2.1 | ·
CN1CCC(OC(c2ccccc2)c2ccccc2)CC1 | -1.6 | -24.7 | -22.1 | -2.9 | -16.6
COc1cccc(C(=O)NCCCNC(=O)c2cccnc2)c1 | -1.3 | -0.8 | -24.6 | -4.0 | 38.9*
O=C(Cn1ncc2c3ccccc3n(Cc3ccccc3F)c2c1=O)NCc1ccccc1Cl | 0.9 | · | 10.7 | · | ·
O=C1N/C(=N/Nc2ccccc2)S/C1=C\c1ccccc1 | 0.4 | 54.6* | -4.3 | 9.3 | 4.8
CCOc1ccccc1NC(=O)C1CCCN(S(=O)(=O)c2ccc3c(c2)CCCN3C(C)=O)C1 (stereo not given) | 1.2 | 0.4 | 8.6 | -1.7 | ·
CC1=CC(C)(C)N(C(=O)CN2C(=O)CCC2=O)c2ccc(C)cc21 | -1.0 | -1.7 | 10.5 | -2.2 | 30.3*
COc1cc(Cl)c(NC(=O)CCS(=O)(=O)c2ccc3c(c2)NC(=O)CO3)c(OC)c1 | 1.0 | · | -5.6 | · | ·
O=C(CCc1ccc(Oc2cc([N+](=O)[O-])cc([N+](=O)[O-])c2)cc1)N1CCCCCC1 | -0.9 | 75.1* | -5.3 | ? | 37.5*
O=S(=O)(Nc1ccc(Cl)cn1)c1cccs1 | -3.2 | 6.5 | 7.0 | -1.3 | -8.6
O=C(CCl)Nc1cccc(S(=O)(=O)NC2=NCCCCC2)c1 | · | -2.2 | · | -1.2 | ·
CSc1cccc(NS(=O)(=O)c2ccc3[nH]cc(C(=O)N4CCCCCC4)c(=O)c3c2)c1 | 0.5 | · | 2.6 | · | ·
CN(C(=O)COC(=O)C12CC3CC(CC(C3)C1)C2)c1c(N)n(Cc2ccccc2)c(=O)[nH]c1=O | 0.1 | -12.1 | 6.0 | -2.8 | 46.7*
CCN1C(=O)CCCc2ccccc21 | -0.1 | -4.1 | 6.3 | 1.2 | 8.3
CC(C)(C)OC(=O)N1CCCC1C(=O)NC(Cc1ccccc1)C(=O)O (stereo not given) | 1.6 | 0.8 | 7.6 | -2.6 | 31.8*
C=CCNC(=S)Nc1sc2c(c1C(=O)OCC)CCN(C(=O)OCC)C2 | 0.1 | -17.2 | 39.7* | -0.6 | -13.4
CCOc1ccc(-n2cc(-c3ccccc3)c3c(NCCc4ccccc4)ncnc32)cc1 | 0.2 | · | -11.1 | · | ·
C=CCn1c(-c2cc(OC)cc(OC)c2)n[nH]c1=S | 0.4 | -4.5 | 3.3 | 1.2 | -17.1
COc1ccccc1N1CCN(CCCN2CC(=O)N3CCCCC3C2=O)CC1 (stereo not given) | · | -21.2 | · | 0.2 | ·
Nc1nonc1C(=O)NCCNCc1c(OCc2ccccc2F)ccc2ccccc12 | -1.7 | -13.9 | -34.1 | 0.5 | 16.3
SMILES | D2 ag-1 | D2 PAM-1 | D2 PAM-2 | D2 ag-2 | D2 antag
Cc1noc(-c2ccc(N3CCCCC3C)c([N+](=O)[O-])c2)n1 (stereo not given) | 5.3 | · | 5.7 | · | ·
CC1CC(C)CN(C(=O)COC(=O)c2cccc([N+](=O)[O-])c2)C1 (stereo not given) | -0.3 | -6.5 | -0.6 | -1.5 | 2.2
COc1ccccc1CN1CC(C(=O)NCC2(O)CCCCC2)CCC1=O (stereo not given) | · | -6.1 | · | 0.5 | ·
CCOC(=O)c1c(NC(=O)CSc2ncn[nH]2)sc(C)c1C | 0.5 | 6.5 | 0.8 | 1.6 | 38.1*
COc1ccc(-c2cc3ccccc3oc2=O)cc1NC(=O)c1ccc([N+](=O)[O-])o1 | -0.4 | 100.7* | -6.1 | 11.1 | -13.0
Cc1ccc2c(=O)cc(C(=O)Nc3c(C)cccc3C)oc2c1 | -0.4 | · | -2.5 | · | ·
CCOc1ccccc1N1CCN(C(=O)NCc2ccc(C)cc2)CC1 | -1.8 | -18.1 | 32.1* | -5.2 | 30.3*
C=CCOc1ccccc1CN(C(=O)CCl)c1ccc2c(c1)OCO2 | 0.2 | -3.4 | 4.6 | -3.8 | 33.0*
COc1ccc(CCNC(=O)C(=O)Nc2ccc(C)c(C)c2)cc1OC | 0.8 | · | 3.2 | · | ·
COc1cc(/C=N/NC(=O)c2ccc(CN3c4cccc5cccc(c45)S3(=O)=O)cc2)cc(OC)c1O | 0.8 | -0.5 | 2.0 | 7.5 | -3.7
COc1c2c(cc3oc(=O)ccc13)OC(C)(C)C=C2 | -2.6 | -1.6 | 3.5 | 3.9 | 33.4*
Cc1ccc(CC(=O)Nc2nncs2)cc1 | 0.3 | 4.0 | -0.5 | 0.1 | 47.3*
CCOc1nc(C)ccc1-c1noc(-c2ccco2)n1 | -0.4 | -9.7 | 34.9* | -1.5 | -12.8
Cc1cc2nc(CCN(C(=S)NCC3CCCO3)C3CCCC3)[nH]c2cc1C (stereo not given) | 0.4 | -8.3 | -4.0 | -17.9 | 31.2*
COc1ccc(C2Nc3cccc4cccc(c34)N2)cc1Br | · | 53.9* | 15.6 | 7.0 | ·
CCn1c2ccccc2c2cc(CN3CCN(Cc4ccc(Br)cc4)CC3)ccc21 | 0.2 | · | -3.0 | · | ·
COc1ccc(NC(=O)c2cc(-c3ccco3)on2)cc1 | 0.2 | -4.6 | -7.8 | -1.3 | -11.8
CN(C)S(=O)(=O)c1ccc(NC(=O)CN2CCC(Cc3ccccc3)CC2)cc1 | 2.4 | -3.1 | -5.6 | -2.5 | -1.0
Cc1cc(C)cc(C(=O)NCC(=O)OCN2C(=O)c3ccccc3C2=O)c1 | 0.1 | -8.3 | -3.6 | -3.7 | 44.1*
CCOc1ccc(NC(=O)CCC(=O)NNS(=O)(=O)c2ccccc2[N+](=O)[O-])cc1 | 105.2* | -0.7 | 3.6 | 2.9 | 11.2
CCOC(=O)C1=CN(Cc2ccco2)S(=O)(=O)N(CC)C1c1ccccc1 (stereo not given) | · | · | · | 1.0 | ·
Cc1cc(NC(=O)CSc2nnc(-c3cccs3)n2N)no1 | -0.5 | -7.2 | 9.9 | -1.7 | 38.8*
Cc1ccc(NC(=O)N2CCc3c(sc4c3CCCC4)C2c2ccccc2)cc1F (stereo not given) | 0.5 | · | -2.7 | · | ·
N#Cc1cc(C(=O)c2ccccc2O)cn(-c2nccs2)c1=O | 138.3* | -25.9 | 2.7 | -3.4 | 24.0
O=C(Nc1ccccc1C(F)(F)F)c1cc(-c2cccc(O)c2)on1 | 0.9 | -7.1 | -9.8 | -0.2 | -14.9
Cc1nc2ccc(Cl)cc2nc(C)/c1=N\O | 0.6 | 83.1* | 8.4 | 12.8 | -11.1
CCOc1ccccc1NC(=O)C1CCN(S(=O)(=O)c2cccs2)CC1 | 0.2 | · | -4.7 | · | ·
CCN(C(C)=O)c1cnc(C=NNC(N)=S)c2ccccc12 | · | 57.0* | · | ? | ·
CC(C)NC(=O)NC(=O)COC(=O)c1ncc(Cl)c(Cl)c1Cl | -0.7 | -0.7 | 14.8 | 4.8 | -13.6

Source: PubChem (National Center for Advancing Translational Sciences (NCATS))
